The values below come from PubChem BioAssay AID1239 (SRMLSC, 2008).

About 3,100 (1.6%) of roughly 190,000 compounds were called active. The sample holds actives, similar compounds and a random draw of the others, so the mix is not that of the screen. No stated cut-off is given here; in the data, active means fold change above about 3.3; inconclusive means no clear call, values can overlap the other calls; inactive means below that.

A short description of the assay: NF-kB upregulation, human neuronal cells – cell-based, HTS, primary screen (AID 1239). As to conditions: NF-kB reporter expression, at 12.5 µM, active compounds read high.
For `COc1cc2c(cc1OC)CN(C(=O)c1ccc(S(=O)(=O)N3CCCCCC3)cc1)CC2`, the fold change is 0.87 (inactive).

Regarding `CSc1ccc(CN(C)CC(=O)NCc2ccc(F)cc2)cc1`, the fold change is 1.02 (inactive).

For the compound `CN(C)CCCN1C(=O)CSC1c1ccc([N+](=O)[O-])cc1` (stereo unspecified), the fold change is 1.03 (inactive).

Turning to `CN1CCN(NC(=O)c2ccc(S(=O)(=O)N3CCCCCC3)cc2)CC1`, the fold change was 0.97 (inactive).

In the case of `CCOc1ccc(-c2nnc(-c3ccco3)o2)cc1`, the fold change is 2.85 (inactive).

With `COCCSc1nnc(NC(=O)c2cc(OC)c(OC)cc2[N+](=O)[O-])s1`, the fold change was 1.11 (inactive).

Consider `CC(=O)Nc1ccc(CN2CCN(Cc3ccc(F)c(F)c3)C(CCO)C2)cc1` (stereo unspecified), for which the fold change is 1.18 (inactive).

Take `O=C(O)c1ccc(N/N=C/c2cn(-c3ccccc3)nc2-c2cccs2)cc1`: the fold change is 6.86 (active).

`CC(C)CNC(=O)c1cc(-c2ccc(Br)cc2)on1`: the fold change is 0.98 (inactive).

Consider `CC(C)Cc1cc(C(=O)Nc2cc(Br)ccc2O)no1`, for which the fold change is 6.03 (active).

Regarding `CC(C)(C)[Si](OCC[C@@H]1C[C@@]1(C)[C@@H](NP(=O)(c1ccccc1)c1ccccc1)c1ccccc1)(c1ccccc1)c1ccccc1`, the fold change is 3.34 (active).

As for `CCOC(=O)CCNC(=O)N1CCCC(C(=O)c2ccccc2SC)C1` (stereo unspecified), the fold change is 1 (inactive).

On to `Cc1cccc(NC(=S)Nc2ccc(Cl)c(Cl)c2)c1`, for which the fold change is 0.6 (inactive).

Regarding `CCN(CC)C(=O)C(=O)c1cn(CC(=O)NCc2ccc3c(c2)OCO3)c2ccccc12`, the fold change was 1.39 (inactive).

With `CN1CCN(/N=C2/C(=O)Nc3ccc([N+](=O)[O-])cc32)CC1`, the fold change was 1.3 (inactive).

As to `Cn1nc(C(F)(F)F)c2cc(C(=O)N3CCOCC3)sc21`, the fold change was 0.92 (inactive).

For `CC(=O)Nc1cccc(C(=O)Nc2nc(C)cs2)c1`, the fold change is 1.22 (inactive).

On to `CCSc1nnc(NC(=O)Cc2ccccc2OC)s1`, for which the fold change was 1.18 (inactive).

Take `COc1cc(CNCCN(C)C)ccc1OCc1c(F)cccc1Cl`: the fold change was 1.11 (inactive).

Consider `CC(C)N1CCC(NC(=O)Nc2ccccc2)CC1`, for which the fold change was 1.04 (inactive).

Take `C=CCNC(=O)CC12CC3CC(C1)CC(CC(=O)NCC=C)(C3)C2`: the fold change is 1.38 (inactive).

In the case of `CCOC(=O)/C(C#N)=C/c1ccc(N2CCCCC2)cc1`, the fold change was 3.43 (active).

As for `Cn1cc(CCC(=O)N2CCCC(C(=O)c3ccc(C(C)(C)C)cc3)C2)cn1` (stereo unspecified), the fold change is 0.83 (inactive).

As for `C=CCN1C2CCCC1CC(NC(=S)Nc1cccc(OC)c1)C2` (stereo unspecified), the fold change was 1.07 (inactive).

In the case of `O=c1oc2ccccc2cc1-c1cn(-c2ccccc2)c(=S)[nH]1`, the fold change is 0.83 (inactive).

Take `Cc1nn(C)c(C)c1Sc1ccccc1N`: the fold change was 0.93 (inactive).

For the compound `Cc1ccnc(N2CCCC(C(=O)Nc3cc(F)ccc3C)C2)n1` (stereo unspecified), the fold change was 1.14 (inactive).

For the compound `Cn1nnc2cc(C(=O)NCCC3=CCCCC3)ccc21`, the fold change was 3.75 (active).

On to `C=CCN(Cc1nc(-c2cc(OC)c3c(c2)OCO3)oc1C)C1CCS(=O)(=O)C1` (stereo unspecified), for which the fold change was 1.14 (inactive).

Regarding `COc1cc(/C=N/O)ccc1OCc1ccc([N+](=O)[O-])cc1`, the fold change was 6.35 (active).

On to `O=C(NCCC1=CCCCC1)c1ccc(Cl)c([N+](=O)[O-])c1`, for which the fold change was 1.68 (inactive).
